SW480 rerep: inducers of DNA re-replication in SW480 colon cancer cells | AID 624297 | SW480 DNA re-replication, Hoechst DNA content imaging, 48 h | Potency, µM (doses to about 46.1 µM), without a hit: at the highest dose re-replication activation, actives largely listed as activators | 1.8% of 340,000 active; further: % of control where 0% means no effect; nearly all actives have a fitted effect of over 55% in size
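Image-based DNA-content assay: after two days of treatment, nuclei were labelled with the DNA dye Hoechst and imaged, and hits were compounds raising the count of nuclei showing high fluorescence intensity.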
KB-3-1 cytotox: kills parental KB-3-1 adenocarcinoma cells; 1.4% of 400,000 active; Potency, µM (series often up to 46.1 µM), actives largely listed as cytotoxic; KB-3-1 viability, CellTiter-Glo ATP luminescence, 72 h; further: on the % scale 0 is the no-effect control and ±100 the full control effect; nearly all actives have a fitted effect of over 60% in size
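Using CellTiter-Glo luminescence, growth of non-resistant KB-3-1 adenocarcinoma cells is assessed 72 h after pin-tool compound addition at 37 °C. Normalized responses across the concentration series yield fitted curves.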
KB-V1 cytotox: kills drug-selected multidrug resistant KB-V1 cells; KB-V1 MDR cells viability, CellTiter-Glo, 72 h; Potency, µM (series often up to 46.1 µM), hits mostly cytotoxic; 3.4% of 400,000 active; further: on the % scale 0 is the no-effect control and ±100 the full control effect; nearly all actives have a fitted effect of over 60% in size
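Cytotoxicity toward P-gp-expressing KB-V1 cells was determined as loss of CellTiter-Glo luminescence after 72 h at 37 degrees C. Compounds were tested in quantitative HTS format across a concentration range, with curves fitted to normalized data.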
ELG1 repair inh: inhibitors of ELG1-dependent DNA repair in HEK293T cells; HEK293T ELG1-luciferase reporter, luminescence, 16 h; DNA damage induced by 5-fluorouridine; Potency, µM (series often up to 46.1 µM), inactives show at the top dose activity change, negative = inhibition, actives largely listed as inhibitors; 2.3% of 330,000 active; further: on the % scale 0 is the no-effect control and ±100 the full control effect; nearly all actives have a fitted effect of over 55% in size
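In this reporter screen, reduction of luminescence relative to DMSO vehicle indicated activity. Compounds and 5-fluorouridine were added together to 2,000 cells per well, incubated for 16 hr at 37 °C, then developed with ONE-Glo.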
MCF10A rerep: induces DNA re-replication in MCF 10a normal breast cells. 2.9% of 350,000 active. AID 624296. Potency, µM (doses to about 46.1 µM), without a hit: top-dose activity, positive = re-replication, most hits filed as activators. MCF 10A DNA re-replication, Hoechst nuclear intensity, 48 h; further: % of control where 0% means no effect; nearly all actives have a fitted effect of over 50% in size
Active calls of the source: *; i = inactive; ? = inconclusive; nt = no result shown; [ ] = dose if it differs, or a comment. In the library only some 8.1% were active in any assay of this set; here they are far more common. The call rests on the fitted dose curve; in most records, active means well fitted curve in the direction sought with a large enough effect; inconclusive means small, poorly fitted or top-dose-only effect, or another doubt; inactive means no such curve, though single readings can be large; an effect the other way counts as inactive or inconclusive. Potency means the concentration at half of the fitted maximal effect.

SMILES	SW480 rerep	KB-3-1 cytotox	KB-V1 cytotox	ELG1 repair inh	MCF10A rerep
Cc1nc(N2CCN(C(=O)c3ccco3)CC2)c2oc3ccccc3c2n1	8.2µM*	12µM*	?	?	?
CNS(=O)(=O)c1ccc(C(=O)NCC(=O)NC(C)c2cccs2)cc1 (stereo not drawn)	32%	i	i	0%	-6%
Cc1cc(S(=O)(=O)Nc2ccc(O)c(Sc3nc4ccccc4s3)c2)ccc1Cl	nt	?	18µM*	nt	nt
O=C(Nc1cccc(Cl)c1Cl)c1csc([C@@H]2O[C@H](CO)[C@H](O)[C@H](O)[C@H]2O)n1	nt	i	?	nt	nt
Cc1ccccc1C(=O)Nc1c2c(nc3ccccc13)CCCC2	-20%	i	?	-2%	-7%
CCCN1CCc2c(sc3nc(SC)n(-c4ccccc4)c(=O)c23)C1	?	i	i	?	18µM*
COc1ccc(C2/C=C\CC(OCc3ccccc3)CC(=O)N2Cc2cccc(F)c2)cc1 (stereo not drawn)	?	i	i	21µM*	?
C=CCn1c(-c2ccccc2)ccc(C#N)c1=O	-1%	i	i	6%	-179%[0.0737 µM]
CCOc1ccc(CCNC(=O)CCCc2nnc3n(C)c(=O)c4sccc4n23)cc1OCC	nt	i	i	nt	nt
COc1ccc(-c2cnnn2-c2ccc(NC(=O)/C=C/c3ccc(OC)c(OC)c3)cc2)cc1	-1%	i	i	5.8µM*	2%
COc1ccc(/C=C2\SC(=S)N(CC(=O)N(C)C3CCS(=O)(=O)C3)C2=O)cc1 (stereo not drawn)	?	i	i	9%	21µM*
COc1ccc(C2CC(c3ccccc3C(F)(F)F)=NN2c2ccc(S(N)(=O)=O)cc2)cc1 (stereo not drawn)	0.73µM*	?	?	?	1.8µM*
O=S(=O)(c1ccc(Cl)c(F)c1)N1CCC(c2nc(-c3ccncc3)no2)CC1	0%	i	21µM*	?	71%
Cc1cccc(Nc2nnc(SCC(=O)Nc3cccnc3Cl)s2)c1	-14%	i	15µM*	-8%	15%
COc1ccccc1Nc1nnc(SCC(=O)NC(=O)Nc2ccc3c(c2)OCCO3)s1	17%	i	i	3%	21µM*
COc1ccc(C2CC(=O)N(Cc3ccc(F)cc3)c3ccccc3S2)cc1OC (stereo not drawn)	nt	?	16µM*	nt	nt
Cc1ccc(C(=O)N[C@H](C(=O)NC2CCCCC2)C(C)C)cc1	2%	i	10µM*	0%	-3%
COc1ccc(N2CCN(CCCNC(=O)c3cnn(-c4ccc(F)cc4)c3-n3cccc3)CC2)cc1	nt	23µM*	?	nt	nt
Cc1ccc(NS(=O)(=O)c2cn(C)cn2)cc1	0%	i	i	8%	-1%
Cc1nc2ncnn2c(N2CCC(C(=O)NCC3CCCO3)CC2)c1Cc1ccccc1 (stereo not drawn)	-9%	i	i	nt	-2%
Cc1ccc(S(=O)(=O)Nc2ccc(C(=O)Nc3ccncc3)cc2)cc1	3.3µM*	i	i	?	15%
CC(C)CN(C(=O)COC(=O)c1ccc([N+](=O)[O-])s1)c1c(N)n(Cc2ccccc2)c(=O)[nH]c1=O	?	21µM*	i	6%	1%
CCN1C(=O)N/C(=C/c2cc(C)n(Cc3ccccc3)c2C)C1=O	?	i	i	?	?
CCC(Sc1nc2ccccc2c2nc(CCn3cncc3C)nn12)C(=O)Nc1cccc(OC)c1 (stereo not drawn)	nt	i	i	nt	nt
FC(F)C(F)(F)Oc1cccc(Nc2nccn3c(-c4ccc5ccccc5c4)cnc23)c1	nt	?	10µM*	nt	nt
SMILES	SW480 rerep	KB-3-1 cytotox	KB-V1 cytotox	ELG1 repair inh	MCF10A rerep
CCOC(=O)N/N=C/c1cn(CCCOc2ccccc2)c2ccccc12	?	i	?	?	12%
Cc1sc2ncnc(N3CCC(C(=O)Nc4ccc(OC(F)F)c(Cl)c4)CC3)c2c1C	0%	i	i	10µM*	?
Cc1nn(-c2ccccc2)c2[nH]c(=O)cc(C(F)(F)F)c12	-42%	i	i	-17%	?
CCOC(=O)C1CCN(C(=O)c2c(C)oc3c2C(=O)c2ccccc2C3=O)CC1	12µM*	?	18µM*	?	?
O=C1OCCN1C(=O)[C@H]1[C@H](c2ccccc2)C(c2ccccc2)=NN1c1ccccc1	-5%	i	i	1%	21µM*
CCOC(=O)Cc1nnc(NC(=O)c2ccccc2OC)s1	-4%	i	i	0%	-2%
O=C(Nc1ccccc1N1CCOCC1)c1cc2ccccc2o1	-10%	i	?	17%	-5%
CCc1nn(CC(=O)N2CCN(C)CC2)c(=O)c2cccn12	-11%	?	i	?	3%
NC(=O)c1nsc(C(=O)N(c2cccc(F)c2)C(C(=O)NC2CCCC2)c2ccc(O)cc2)c1N (stereo not drawn)	6%	i	i	11%	-4%
O=C(NC(=S)Nc1ccccc1)c1cccs1	-2%	i	i	?	?
O=C(Nc1ccccc1)C(=O)Nc1ccc2c(c1)N(C(=O)C1CC1)CCC2	?	23µM*	?	?	?
CCc1ccccc1NC(=O)Nc1ccon1	-16%	i	i	-4%	-19%
O=C(CSc1nnc(Cc2cccs2)n1Cc1ccco1)Nc1cccc(Cl)c1	-2%	i	?	?	6.5µM*
CN(C(=O)COC(=O)CCc1c[nH]c2ccccc12)c1ccccc1	-16%	i	?	7%	1%
O=C(CSc1nc2ccncc2[nH]1)Nc1ccccc1C(F)(F)F	1%	?	i	?	-4%
CCOC(=O)c1c(NC(=O)CSc2nnc(C)s2)sc2c1CCCCC2	-7%	i	i	?	4%
C/C(=N\NC(N)=S)c1ccc2c(c1)OCCO2	-9%	?	?	?	0%
N#Cc1c(NC(=O)c2ccc(Cn3cc(Br)cn3)o2)sc2c1CCCCCC2	29%	?	2.6µM*	-13%	?
CC(C)n1cnc2c(NCc3ccc(S(N)(=O)=O)cc3)nc(NCc3ccc(S(N)(=O)=O)cc3)nc21	-8%	i	i	1%	-4%
C(#Cc1ccccc1)C[N+]1(CC#Cc2cccc3ccccc23)CCCC1	4%	16µM*	i	-16%	?
Cc1ccc(C(=O)OCn2ncc(Cl)c(Cl)c2=O)cc1	?	4.6µM*	?	7.3µM*	3.7µM*
CC(=O)Nc1ccc(CNc2nc3cc(-c4ccc(F)cc4)sc3c(=O)n2C)cc1	nt	i	i	nt	nt
